Compound activity as filed in PubChem.
Shown are actives, neighbours in structure and some others; about 17% of the full set was active somewhere.
TGFb inhibitor: blocks TGF-b signaling; HepG2 CAGA-GFP TGF-b/SMAD3 reporter, GFP fluorescence, 18 h; TGF-beta stimulated, 500 pg/mL final; 1.2% of 410,000 active; Potency, µM (doses to about 46.1 µM), for the others: at the highest dose activity, negative = inhibition, hits mostly inhibitors; AID 588855; further: on the % scale 0 is the no-effect control and ±100 the full control effect; nearly all actives have a fitted effect of over 65% in size
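HEPG2 CAGA-GFP reporter cells (1000/well, DMEM with 1% FBS) received compounds, then recombinant TGF-beta at 500 pg/mL final for 18 hours at 37 degrees C. Per-cell GFP summed per well was normalised to unstimulated and stimulated DMSO controls before curve fitting.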
HT1080NT lethal: kills 2HG-producing HT-1080-NT fibrosarcoma cells; HT-1080-NT fibrosarcoma viability, CellTiter-Glo ATP luminescence, 48 h; 1.6% of 360,000 active; Potency, µM (doses to about 46.1 µM), inactives show at the top dose activity, negative = less viability, actives largely listed as cytotoxic; AID 686970;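 further: NT is the 2HG producing partner of a matched IDH1 knockdown line; 0% = DMSO-treated cells and -100% = media-only wells without cells; nearly all actives have a fitted effect of over 55% in size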
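HT-1080-NT; 750 cells/well; 5% FBS RPMI; 48 h compound, 37 degrees C; CellTiter-Glo luminescence; curve fitting and curve-class assignment.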
TDP1 cell CPT: growth inhibition of DT40 Tdp1-/-;hTDP1 cells with camptothecin (screen for TDP1 inhibitors) | chicken DT40 Tdp1-/-;hTDP1 cells + 20 nM CPT, ATP luminescence, 48 h | Potency, µM (series often up to 46.2 µM), without a hit: at the top dose activity change, negative = growth inhibition, actives largely listed as inhibitors | 12% of 420,000 active | AID 686979; further: on the % scale 0 is the no-effect control and ±100 the full control effect; nearly all actives have a fitted effect of over 55% in size
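Chicken DT40 Tdp1-/- cells complemented with human TDP1, 400 cells/well, exposed to compounds plus 20 nM camptothecin for at least 48 h at 37 C; viability read as ATP content by CellTiter-Glo luminescence.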
HT1080 IDH1KD tx: toxicity to HT-1080 IDH1 knockdown cells (counter line). HT-1080 IDH1 knockdown viability, ATP luminescence, 48 h. Potency, µM (titrated, usually from 46.1 µM), inactives show top-dose activity, negative = toxicity, most hits filed as cytotoxic. 2% of 360,000 active;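 further: 0% = DMSO wells and -100% = cell-free medium wells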
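IDH1KD HT-1080 cells, 750/well, RPMI + 5% FBS; compound pinned after 2 h settling; 48 h, 37 °C; CellTiter-Glo luminescence; % activity normalised to DMSO and no-cell wells; curves fitted, classed by r2 and efficacy.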
TDP1 cell noCPT: qHTS for Inhibitors of human tyrosyl-DNA phosphodiesterase 1 (TDP1): qHTS in cells in absence of CPT; DT40 Tdp1-/- hTDP1 cells, no CPT, ATP luminescence, 48 h; Potency, µM (titrated, usually from 46.2 µM), without a hit: at the highest dose activity change, negative = growth inhibition, hits mostly inhibitors; 15% of 420,000 active; AID 686978, 2013; further: on the % scale 0 is the no-effect control and ±100 the full control effect; nearly all actives have a fitted effect of over 55% in size
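Chicken DT40 Tdp1-/- cells complemented with human TDP1, screened without camptothecin (DMSO vehicle only), 400 cells/well. Compounds pin-transferred, cells incubated at 37 °C for at least 48 hr. Growth read as ATP-dependent luminescence (CellTiter-Glo, 30 min at RT).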
HepG2 viability: counter-screen for TGF-b inhibitors: cytotoxicity in HepG2 cells. HepG2 CAGA-GFP viability, ATP luminescence, 18 h. AID 588856. Potency, µM (doses to about 46.1 µM), for the others: top-dose activity change, negative = cytotoxicity, most hits filed as cytotoxic. 0.76% of 410,000 active
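HepG2 CAGA-GFP cells (1000/well, DMEM with 1% FBS) received compound, then TGF-beta at 500 pg/mL final, and were incubated 18 hours at 37 degrees C. Viability was read by CellTiter-Glo luminescence. Media-only wells were set as complete cell-killing and DMSO as no toxicity.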
Numbers without * were called inactive; u = inconclusive; x = not tested or not shown; [ ] = another dose, or the depositor's remark. The call rests on the fitted dose curve; in most records, active means well fitted curve in the direction sought with a large enough effect; inconclusive means small, poorly fitted or top-dose-only effect, or another doubt; inactive means no such curve, though single readings can be large; an effect the other way counts as inactive or inconclusive. Potency means the concentration at half of the fitted maximal effect.

SMILES	TGFb inhibitor	HT1080NT lethal	TDP1 cell CPT	HT1080 IDH1KD tx	TDP1 cell noCPT	HepG2 viability
O=C(OC1CO[C@H]2O[C@@H]1[C@H](OC(=O)c1ccccc1)[C@H]2OC(=O)c1ccccc1)c1ccccc1 (some centres undefined)	-13.7%	4.2%	15.2%	0.2%	-6.4%	15.2%
CCN1CCCC1CNC(=O)c1cnn(-c2ncc3c(n2)-c2ccc(OC)cc2CC3)c1C1CC1 (centres undefined)	x	x	15.5%[9.04 µM]	x	-20.7%	x
Clc1ccc(-c2csc(N/N=C/c3ccco3)n2)cc1	7.3%	-8.6%	u	-10.4%	7.31µM*	1.4%
COc1cc(O)cc2c1[C@@H]1Oc3c(ccc(O)c3CC=C(C)C)[C@@H]1CO2	u	-0.1%	18.4µM*	0.6%	23.1µM*	-24.3%
CCOC(=O)C1(Cc2ccccc2C)CCCN(S(=O)(=O)c2cccnc2)C1 (centres undefined)	-4.8%	-15.9%	u	-7.5%	16.4µM*	-13.7%
CCCCCCOc1ccc(C(=N)N(CCCC)CCCC)c2ccccc12	x	x	4.22µM*	x	2.66µM*	x
COc1cccc(OCc2ccc(Cl)cc2)c1C#N	-5.6%	-14.2%	u	-6.7%	18.4µM*	-28.7%
Cc1cc(/C=N/n2c(COc3ccccc3C)nc3ccccc3c2=O)c(O)c([N+](=O)[O-])c1	-14.8%	u	18.4µM*	u	13µM*	-0.5%
COc1ccc(-c2ccc(N(C)C)cc2)cc1[C@H]1[C@@H]2C=CCC[C@@]2(C)C(=O)N1Cc1ccccc1	u	u	29.1µM*	u	20.6µM*	-8.8%
COCCNC(=O)c1cc(Sc2ccc(F)cc2F)nc2ccccc12	4.9%	x	-29.2%	x	-19.8%	-21.6%
Cc1cc(C)c2nc(SCC(=O)Nc3ccccc3N3CCOCC3)c(C#N)cc2c1	1.2%	4.5%	u	2.2%	u	-14.4%
CSCCC(NS(=O)(=O)c1ccc(C)cc1)C(=O)N1CCCCCCC1 (centres undefined)	13.7%	0.2%	u	5.8%	16.4µM*	-0.3%
COc1ccc(Cn2cc(Cn3c4ccccc4c(=O)n3C(C)C)nn2)cc1	-10.8%	20.2%	-20.4%	19.3%	-6.6%	-46.6%
C=CCC[C@@H](CCCCC)OC(=O)/C=C/[C@H](O)[C@@H](O)C[C@@H](O)CC=C	x	u	u	u	16.4µM*	x
COc1cccc(N2CCc3c(C)nc4ccc(Cl)cc4c32)c1	u	u	10.3µM*	20.6µM*	7.31µM*	-35.3%
O=C(Nc1nc2c(F)cc(F)cc2s1)c1ccccn1	u	u	0.651µM*	6.51µM*	0.731µM*	-32.0%
O=C1C(=Cc2cccc(F)c2)Cc2ccccc21	u	2.3%	-20.2%	0.2%	u	-29.2%
C1=CN2CC=Cc3cc(/C=C/c4ccnc5ccccc45)cc(c32)C1	125.5%	x	10µM*	x	7.08µM*	-20.2%
CCOC(=O)c1c(NC(=O)c2ccccc2)sc2c(O)c(CN(CC)CC)ccc12	-1.5%	-4.2%	23.1µM*	u	18.4µM*	-18.0%
CNC(=S)N(Cc1ccc2c(c1)OCO2)C1CC(=O)N(c2ccccc2)C1=O (centres undefined)	1.3%	-9.6%	u	0.2%	-4.0%	-3.6%
CN1CCN(C(=S)SCc2nc(N)nc(Nc3ccc(F)cc3)n2)CC1	-0.4%	-3.5%	-5.9%	-11.9%	-8.4%	-15.9%
CC1Cc2cc(S(=O)(=O)CCC(=O)Nc3ccccc3F)ccc2N1C(=O)C1CC1 (centres undefined)	-2.3%	x	u	x	u	-9.0%
